Compound activity: PubChem BioAssay, several laboratories
Compounds with a hit are over-represented: about 12% of the library has one in this group of screens.
KCC2 mod – modulates chloride dependent transport by human KCC2 | AID 1456 | hit rate 2.2% among 190,000 | KCC2 cells, thallium flux FluoZin-2 fluorescence | B-score of Tl+ flux slope (higher = more flux/activation; lower = inhibition) at 10 µM | Q9H2X9;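 active = thallium flux slope and its plate-corrected score both differing from the plate sample mean at a set confidence after two filtering rounds, in either direction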;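 note: slope of fluorescence scaled to starting intensity during 10 to 20 s after thallium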
Calpain2 inh – inhibitors of pig calpain II | hit rate 0.37% among 220,000 | inhibition, % at 16 µM | AID 1236 | purified calpain II, fluorogenic peptide substrate, 30 min;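 active = inhibition above about 50%, limit read from the data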
WT yeast gro inh – growth inhibition of WT yeast, mitochondrial fusion screen. mitochondrial fusion phenotypic screen, WT strain. inhibition, % at 10 µM. hit rate 2.1% among 190,000. AID 1362; in the data active = inhibition above about 58%; tested in S. cerevisiae
Lmaj promast – inhibitors of Leishmania major promastigote growth; Leishmania major promastigotes, resazurin fluorescence viability; inhibition, % at 10 µM; hit rate 9% among 200,000; in the data active = inhibition above about 50%;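 note: promastigotes grown with compound for 44 hours at 28 °C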
ROMK mod – human ROMK K+ channel modulation, primary screen; P48048; Tet-inducible ROMK, thallium flux fluorescence; actives lie on both sides; B-score at 10 µM; hit rate 2% among 130,000; AID 1918;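 active = signal ratio slope over the read window, or its plate-corrected B-score, at least 3 SD from the plate mean, either direction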;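 note: B-score of the F/F0 ratio slope over 7 to 12 s after thallium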
Target sequence (P48048 whole entry, looked up): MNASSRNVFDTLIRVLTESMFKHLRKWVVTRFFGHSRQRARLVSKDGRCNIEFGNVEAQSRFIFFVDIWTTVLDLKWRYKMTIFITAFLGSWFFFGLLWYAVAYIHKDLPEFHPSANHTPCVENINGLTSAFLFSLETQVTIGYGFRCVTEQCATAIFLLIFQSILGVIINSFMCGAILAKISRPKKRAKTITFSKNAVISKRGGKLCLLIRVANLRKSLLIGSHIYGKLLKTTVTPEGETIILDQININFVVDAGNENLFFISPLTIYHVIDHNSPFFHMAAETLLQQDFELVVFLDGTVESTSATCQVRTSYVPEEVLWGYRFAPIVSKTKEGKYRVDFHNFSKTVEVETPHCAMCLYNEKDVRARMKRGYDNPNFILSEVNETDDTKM
* hit, by the source's call.

What do the screens show for `COc1ccccc1OCc1ccc(C(=O)NN)o1`?
KCC2 mod: 1.1; Calpain2 inh: 13

How did Cn1c(-c2ccc(N)cc2)nc2ccccc21 do in these assays?
KCC2 mod: 0.42; Calpain2 inh: -104; WT yeast gro inh: 27; Lmaj promast: -1

How did Cc1cc(NC(=O)CSc2nc3sc4c(c3c(=O)n2C)CCCC4)no1 do in these assays?
KCC2 mod: 0.81; Calpain2 inh: 52*; WT yeast gro inh: -1; Lmaj promast: -5

What do the screens show for `Oc1ccc(CN2CCN(Cc3ccccc3)CC2)c2cccnc12`?
KCC2 mod: -0.41; Calpain2 inh: 11; WT yeast gro inh: -11; Lmaj promast: 100*; ROMK mod: -0.014

Results for COc1ccc(/C=N/OCC(=O)N2CCCC2)c(OC)c1 ?
KCC2 mod: -0.55; Calpain2 inh: -11; WT yeast gro inh: 2; Lmaj promast: -10; ROMK mod: 2.9

Results for Cc1ccc(-n2c(=O)cc(NCc3cccnc3)[nH]c2=O)cc1 ?
KCC2 mod: 1.9; Calpain2 inh: -19; WT yeast gro inh: -1; Lmaj promast: -1

Results for COc1ccc(-c2nn(C)c(=O)c3ccccc23)cc1NC(=O)Cn1nc(-c2ccccc2)c2ccccc2c1=O ?
KCC2 mod: -1.2; Calpain2 inh: -252; WT yeast gro inh: 6; Lmaj promast: 65*

How did O=S(=O)(Nc1nc2ccccc2nc1NCC1CCCO1)c1cccc(Cl)c1 (configuration not stated) do in these assays?
KCC2 mod: -0.035; Calpain2 inh: 11

Results for COc1cccc(NC(=O)N(Cc2ccco2)C(C)c2cccs2)c1 (configuration not stated) ?
KCC2 mod: -1.5; Calpain2 inh: -16; WT yeast gro inh: -18; Lmaj promast: 61*; ROMK mod: 0.069

Results for Cc1ccc(NC(=O)N(Cc2cccnc2)Cc2ccco2)cc1C ?
KCC2 mod: 0.65; Calpain2 inh: -13; WT yeast gro inh: 23; Lmaj promast: 92*

What do the screens show for `O=C(Cn1c(=O)oc2cc(S(=O)(=O)N3CCCC3)ccc21)Nc1ccc(C(F)(F)F)cc1`?
KCC2 mod: -1.7; Calpain2 inh: -89; WT yeast gro inh: -2; Lmaj promast: 52*

How did CCOC(=O)c1c(C)n(-c2ccc(C)cc2)c2ccc(OCC(O)CNCC3CCCO3)cc12 (configuration not stated) do in these assays?
KCC2 mod: 0.4; Calpain2 inh: -15; WT yeast gro inh: 72*; Lmaj promast: 100*; ROMK mod: 0.19

How did Cc1nc(S(=O)(=O)N(C)c2ccccc2)c(C#N)c(C)c1Cl do in these assays?
KCC2 mod: -0.93; Calpain2 inh: -5; WT yeast gro inh: 0; Lmaj promast: 72*; ROMK mod: -0.73

How did COC(=O)CCC(=O)N1CCCC(CNS(=O)(=O)c2ccc(OC)cc2)C1 (configuration not stated) do in these assays?
KCC2 mod: 1.2; Calpain2 inh: -10; WT yeast gro inh: -12; Lmaj promast: -1; ROMK mod: 0.52

How did COc1ccc(CCCC(=O)N/N=C/c2cccc(OC)c2O)cc1C do in these assays?
KCC2 mod: -1.2; Calpain2 inh: -12; WT yeast gro inh: -9; Lmaj promast: 98*

What do the screens show for `COc1cc(/C=N/NC(=O)CC2(C)OCCCO2)ccc1OCc1ccccc1`?
KCC2 mod: 0.37; Calpain2 inh: -4; WT yeast gro inh: -8; Lmaj promast: 2; ROMK mod: -0.7

Results for COC(=O)N1CCN(c2ccc(Cl)c(Cl)c2)CC1 ?
Calpain2 inh: 17; WT yeast gro inh: 32; Lmaj promast: 21

What do the screens show for `CC1CCCCN1S(=O)(=O)c1ccccc1[N+](=O)[O-]` (configuration not stated)?
KCC2 mod: 1.2; Calpain2 inh: -11; WT yeast gro inh: -2; Lmaj promast: 2; ROMK mod: -0.19

What do the screens show for `CCc1ccc(-c2cc(C(=O)N/N=C/c3ccccn3)[nH]n2)cc1`?
KCC2 mod: 0.048; Calpain2 inh: -13; WT yeast gro inh: -11; Lmaj promast: 74*; ROMK mod: -0.37

Results for CCOc1ccc2[nH]c(=O)c(C(c3nnnn3Cc3ccco3)N3CCC(C)CC3)cc2c1 (configuration not stated) ?
KCC2 mod: -0.69; Calpain2 inh: -143; WT yeast gro inh: -5; Lmaj promast: 18

How did COc1cc(SC)ccc1C(=O)Nc1c(Cl)cncc1Cl do in these assays?
KCC2 mod: -0.12; Calpain2 inh: 9; WT yeast gro inh: 15; Lmaj promast: 95*; ROMK mod: 0.17

Results for O=C(NC1CCN(C(=O)N2c3ccccc3Sc3ccccc32)CC1)c1ccccc1Cl ?
KCC2 mod: -0.92; Calpain2 inh: -95; WT yeast gro inh: 4; Lmaj promast: 95*

What do the screens show for `CN(C)S(=O)(=O)c1ccc(Cl)c(C(=O)OCC(=O)NC(=O)c2cccn2C)c1`?
KCC2 mod: -0.83; Calpain2 inh: -20; WT yeast gro inh: -22; Lmaj promast: -5

Results for COc1ccc([N+](=O)[O-])cc1C1NN=C(c2ccccc2O)S1 (configuration not stated) ?
KCC2 mod: -0.13; Calpain2 inh: -3; WT yeast gro inh: 15; Lmaj promast: -5

Results for Cc1ccc(C2N(c3ccc(Cl)cc3)C(=O)N3CCCN23)cc1 (configuration not stated) ?
KCC2 mod: -0.61; Calpain2 inh: 16

Results for COc1cc(C(Nc2ccccn2)c2ccc3ccc(C)nc3c2O)cc(OC)c1O (configuration not stated) ?
KCC2 mod: -1.3; Calpain2 inh: -24; Lmaj promast: 94*

Results for CCOC(=O)C1=NN(c2ccccc2)C(=O)/C1=C\c1ccc(N(C)C)cc1 ?
Calpain2 inh: 20; WT yeast gro inh: 7; Lmaj promast: 89*

What do the screens show for `CN1c2ccccc2C(C)(C)C12CC(c1ccc(Cl)c(S(=O)(=O)N3CCCC3)c1)=NO2` (configuration not stated)?
KCC2 mod: 0.21; Calpain2 inh: 0; WT yeast gro inh: -28; Lmaj promast: 69*; ROMK mod: 0.69

What do the screens show for `Cc1cccc(-c2nc(CS(=O)CC(=O)N3CCCCC3)c(C)o2)c1` (configuration not stated)?
Calpain2 inh: -4; WT yeast gro inh: 16; Lmaj promast: -2

What do the screens show for `Cc1nc(-c2cccc(NS(C)(=O)=O)c2)cs1`?
KCC2 mod: 0.19; Calpain2 inh: 9; WT yeast gro inh: -5; Lmaj promast: -8; ROMK mod: -0.024

Results for COc1ccc(/C=C(/NC(=O)c2ccc([N+](=O)[O-])cc2)C(=O)NC(C)(C)C)cc1 ?
KCC2 mod: -1.1; Calpain2 inh: -12; WT yeast gro inh: 1; Lmaj promast: 1; ROMK mod: 0.39

Results for CCC(C)NC(=O)Nc1ccc(C)cc1C (configuration not stated) ?
KCC2 mod: 0.82; Calpain2 inh: 29; WT yeast gro inh: -4; Lmaj promast: 12; ROMK mod: 0.58

How did COCCn1c(C)cc(/C=C2\NC(=S)N(C)C2=O)c1C do in these assays?
KCC2 mod: 1.2; Calpain2 inh: -20; WT yeast gro inh: -3; Lmaj promast: -10; ROMK mod: 0.17
